This is part of a sample that, as a whole, favours compounds with a hit. Of some 83,000 tested, about 20% had one in any assay.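 Single-concentration screen, 48 h exposure, 96-well plates. Endpoint: percent growth. Below 10 = active.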 Unmarked numbers belong to inactive results. Calls of active or inactive are those of the source.
tested on: OVCAR-5 ovarian; experiment: NCI-60 one-dose screen, 48 h (100 = growth as untreated, 0 = no growth, -100 = all killed); details: 10 µM unless noted
Experimental: Growth inhibition of the OVCAR-5 human tumor cell line is measured as a screen for anti-cancer activity. Cells are grown in 96 well plates and exposed to the test compound for 48 hours. Compounds are tested at a single concentration, which is 10^-5 M for most compounds. The reported endpoint is percent growth (GI% or GIPRCNT), where numbers from 0 - 100% represent growth inhibition, and numbers from -100% - 0 represent cell death. For example, a value of 40 represents 60% growth inhibition. A value of 0 means no net growth occurred over the course of the experiment. A value of -40 indicates 40% of cells at the beginning of the experiment died by the end of the experiment. A value of -100 means all cells are dead at the end of the experiment.
NCI-60 Human Tumor Cell Lines Screen was performed using the standard one-dose NCI protocol, which is described in more detail at https://dtp.cancer.gov/discovery_development/nci-60/default.htm.
Compounds with GIPRCNT values below 10 were considered active. Activity score was based on GIPRCNT using the following formula: […]
Score is 0 for GIPRCNT values of 100 or above, 50 for GIPRCNT values of 0, and 100 for GIPRCNT values of -100.

| SMILES | growth |
| --- | --- |
| O=C1c2c(c3c4ccccc4[nH]c3c3ccc4ccccc4c23)C(=O)N1CCN1CCOCC1 | 71.7% |
| Cc1cn(-c2cc(NC(=O)c3cncc(C#Cc4cnc(N)c5ncccc45)c3)cc(C(F)(F)F)c2)cn1 | 60.3% |
| O=C(NNC(=O)c1ccc(NC(=O)c2ccccn2)cc1)Nc1ccc([N+](=O)[O-])cc1 | 92.4% |
| c1ccc([P+](c2ccccc2)(c2ccccc2)c2ccc3c4ccc([P+](c5ccccc5)(c5ccccc5)c5ccccc5)c5cccc(c6cccc2c63)c54)cc1 | 24.3% |
| N=C(N)c1ccc(-c2ccc(-c3ccccc3)o2)cc1 | -10.9% (active) |
| CCOCCNC1=C(Cl)C(=O)c2ccccc2C1=O | 120% |
| COC(=O)/C=C1/SC(=Nc2cccc(OC)c2)N(CCc2c[nH]c3ccc(O)cc23)C1=O | 83.3% |
| N#Cc1nc(-c2ccc(F)cc2)oc1S(=O)(=O)N1CCOCC1 | 101% |
| C#Cc1c2c(c(OC)c3c1OCO3)[C@H]([C@H]1OC(=O)c3c1ccc(OC)c3OC)N(C)CC2 | 101% |
| COc1ccc(C(=O)N2c3ccccc3Sc3ccccc32)c(OC)c1 | 47.8% |
| CCOC(=O)C/C(=N\Nc1cc(=O)[nH]c2ccc(Br)cc12)C(=O)OCC | 99.6% |
| c1csc(-c2ccc(CNc3c4ccccc4nc4ccccc34)cc2)c1 | 67.1% |
| COc1ccc(Nc2ncc(Br)c(NCCCNC(=O)C3CCCC3)n2)cc1 | 54.6% |
| COC12C=C/C(=C(/C(=O)OCc3ccncn3)C(=O)CCCCCCCCC3(OC)C=C/C(=C(/C(=O)OCc4ccncn4)C(=O)CCCCCCCC1)O3)O2 | -2.72% (active) |
| O=c1[nH]c(-c2ccccc2)nc2sc3cc(O)ccc3c12 | 115% |
| COc1cc(-c2csc(NC(=O)c3ccc(N4CCOCC4)c(C(F)(F)F)c3)n2)cc(OC)c1OC | 83.9% |
| Cc1ccc(NC(=O)c2sc3nc(C)c(Br)c(C)c3c2N)cc1 | 79.1% |
| NC(=O)c1ccc(-c2c3ccccc3cc3c2ccc2ccccc23)cc1 | 74.7% |
| CC(C)Cn1cnc2c(=O)[nH]c(N)nc21 | 110% |
| Cc1cc(N2CCCCC2)cc(C)c1-c1csc(NC(=O)c2ccncc2)n1 | 92.6% |

| SMILES | growth |
| --- | --- |
| COC(=O)[C@@H](CCCCNC(=O)[C@]12CCC(C)(C)C[C@@H]1C1=CC[C@@H]3[C@@]4(C)C/C(=C/c5ccco5)C(=O)C(C)(C)[C@@H]4CC[C@@]3(C)[C@]1(C)CC2)NC(=O)[C@]12CCC(C)(C)C[C@@H]1C1=CC[C@@H]3[C@@]4(C)C/C(=C/c5ccco5)C(=O)C(C)(C)[C@@H]4CC[C@@]3(C)[C@]1(C)CC2 | 108% |
| O=C(Nc1cccc2ccccc12)NC1CC1 | 110% |
| CC(C)=CCC[C@](C)(O)[C@H]1CC[C@]2(C)[C@@H]1CC[C@@H]1[C@@]3(C)C/C(=C/c4ccco4)C(=O)C(C)(C)[C@@H]3CC[C@]12C | 102% |
| Cc1cccc(/C=C/c2c(C(=O)/C=C/c3ccccc3)c(C)nc3ccccc23)c1 | -37.9% (active) |
| Cc1ccc2c(Cn3cc(CSc4nc5ccccc5o4)nn3)cc(=O)oc2c1 | 116% |
| O=C(Nc1ccc(Oc2cccc(Cl)c2)c(Cl)c1)c1cccnc1 | 71.2% |
| CCCc1c(OC(=O)c2ccccc2)nc2[nH]c(=O)sc2c1C | 98.8% |
| O=C(Nc1cccc(-c2ccc(Cl)c(C(F)(F)F)c2)c1)C1CCN(Cc2cccc3cccnc23)CC1 | 70.2% |
| COc1cc2c(c(OC)c1OC)CCC(c1cccc(C(=O)Nc3cccc(Cl)c3)c1)O2 (stereo not given) | 75.3% |
| COc1ccc(C2=C(Br)C(=O)c3nc(C)ccc3C2=O)cc1 | 109% |
| Clc1ccc2c(c1)C(c1c[nH]c3ccccc13)(c1c[nH]c3ccccc13)CCO2 | 96% |
| N#CC1=C(c2ccccc2)Nc2c(c(-c3ccc(Cl)cc3)nn2-c2ccccc2)C12C(=O)Nc1ccc(Cl)cc12 (stereo not given) | 82.6% |
| CN(C)Cc1ccc(O)c(C(=O)O)c1 | 108% |
| O=S(=O)(NCCCNc1nccc(-c2c(-c3ccc(F)c(O)c3)nc3sccn23)n1)c1ccccc1 | 113% |
| Nc1ncnc2c1N=C(c1ccc(Br)cc1)CC(c1cccc(Nc3ccnc4cc(C(F)(F)F)ccc34)c1)N2 (stereo not given) | 88.7% |
| COc1ccc(\C=N/N=C(N)/C(N)=N\N=C/c2ccc(OC)cc2)cc1 | 107% |
| C=C(C)[C@@H]1CC[C@]2(CO)CC[C@]3(C)[C@H](CC[C@@H]4[C@@]5(C)CC[C@H](NCO)C(C)(C)[C@@H]5CC[C@]43C)[C@@H]12 | -91.2% (active) |
| Nc1cc(C(=O)NC[C@H]2CN(c3ccc(N4CCC(C(=O)O)CC4)cc3)C(=O)O2)ccc1Cl | 96.1% |
| CCN(CC)CC(O)COc1c(Br)c(Br)c(Br)c2c1OC(C)(C)C2 (stereo not given) | 93.2% |
| O=[N+]([O-])c1ccc(O)cc1Br | 94% |

From PubChem BioAssay (NCI)
